# TbPYK inhibitor – inhibitors of Trypanosoma brucei pyruvate kinase; TbPYK enzyme, Kinase-Glo Plus ATP luminescence, 45 min; Potency, µM (titrated, usually from 76.8 µM), for the others: at the top dose activity, negative = inhibition, hits mostly inhibitors; 410,000 tested, 0.12% active; further: on the % scale 0 is the no-effect control and ±100 the full control effect; nearly all actives have a fitted effect of over 50% in size
#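 Luminescence from Kinase-Glo Plus, added after a 45-minute room-temperature reaction, served as the end-point read-out. The enzyme and substrate were preincubated with compound before ADP (130 uM final) initiated turnover. Concentration-effect curves came from normalized qHTS data.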
# SARS PLpro yeast – blocks SARS-CoV papain-like protease in a yeast assay; S. cerevisiae expressing SARS-CoV PLpro, growth rescue; Potency, µM (top dose mostly 32.9 µM), inactives show at the top dose activity, positive = growth rescue, most hits filed as activators; 330,000 tested, 0.19% active; calls by dose curve; further: 0% is about no effect; nearly all actives have a fitted effect of over 55% in size
# NS1 inh – blocks influenza NS1 protein function. AID 2326. 270,000 tested, 0.4% active. Potency, µM (titrated, usually from 46.1 µM), for the others: at the top dose activity, positive = more growth; calls by dose curve; further: actives are rising curves; nearly all actives have a fitted effect of over 50% in size
#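 S. cerevisiae expressing influenza A NS1, grown in glucose, washed, then diluted 1:100 into pH 6.0 -URA galactose medium with 23 nl compound. Growth recovery read as OD600; NS1-free strain serves as control.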
# LmPK inhibitor – LmPK (Leishmania mexicana) enzyme inhibition; purified LmPK, Kinase-Glo ATP luminescence, 1 h; Potency, µM (titrated, usually from 57.5 µM), for the others: top-dose activity change, negative = inhibition, hits mostly inhibitors; 290,000 tested, 0.37% active; AID 1721; Q27686; further: on the % scale 0 is the no-effect control and ±100 the full control effect
# Target sequence (Q27686 whole entry, looked up): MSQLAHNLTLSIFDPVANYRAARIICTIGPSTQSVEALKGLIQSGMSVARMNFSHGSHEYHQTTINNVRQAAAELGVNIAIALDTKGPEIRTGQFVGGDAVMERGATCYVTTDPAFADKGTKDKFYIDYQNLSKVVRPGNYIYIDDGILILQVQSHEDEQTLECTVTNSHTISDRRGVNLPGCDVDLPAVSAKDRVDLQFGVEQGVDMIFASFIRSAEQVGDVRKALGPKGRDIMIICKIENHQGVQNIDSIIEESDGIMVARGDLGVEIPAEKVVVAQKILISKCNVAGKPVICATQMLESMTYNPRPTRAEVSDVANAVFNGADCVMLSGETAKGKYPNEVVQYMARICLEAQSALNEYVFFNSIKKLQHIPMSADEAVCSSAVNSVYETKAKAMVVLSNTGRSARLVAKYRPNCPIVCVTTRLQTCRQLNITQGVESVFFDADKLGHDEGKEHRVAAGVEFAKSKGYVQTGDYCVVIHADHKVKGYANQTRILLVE
#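 Kinase-Glo luminescence read after 1 h RT reaction of 0.1 nM LmPK with 0.5 mM PEP and 0.1 mM ADP. Activity scaled between uninhibited and enzyme-free controls.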
# RE007 growth inh – less growth of the S. pombe RE007 Vpr strain; S. pombe RE007 Vpr strain, BacTiter-Glo ATP luminescence, 24 h; Potency, µM (series often up to 92.2 µM), for the others: top-dose activity change, negative = less growth, usual class: inhibitors; 360,000 tested, 0.21% active; AID 651644; active means well fitted falling curve with a large enough effect; inconclusive means small, poorly fitted or top-dose-only effect; inactive means no such curve, though single readings can be large or run the other way; further: on the % scale 0 is the no-effect control and ±100 the full control effect; nearly all actives have a fitted effect of over 50% in size
#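 Fission yeast strain RE007, carrying one chromosomally integrated HIV-1 vpr copy, was seeded at OD 0.01 in PMG+AL medium with 23 nL pinned compound. After 24 h at 30 °C and 99% humidity, viability was read by BacTiter-Glo luminescence.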
# Sm TGR block – blocks Schistosoma mansoni thioredoxin glutathione reductase | Q962Y6 | purified TGR, DTNB reduction, TNB absorbance 405 nm | Potency, µM (series often up to 114 µM), for the others: top-dose activity change, negative = inhibition, usual class: inhibitors | 360,000 tested, 3% active; further: on the % scale 0 is the no-effect control and ±100 the full control effect; nearly all actives have a fitted effect of over 60% in size
#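 First, TGR (20 nM dispensed) and NADPH were mixed with compound. Second, a 15 min room-temperature incubation followed. Third, further NADPH and then DTNB were added to start the reaction. Finally, TNB absorbance was monitored kinetically.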
# * = called active by the depositor; ? = inconclusive; nt = no result given; [ ] = dose if it differs, or a comment. Compounds with a hit are over-represented: about 3.3% of the library has one in this group of screens. Unless noted, the call rests on the fitted dose curve; in most records, active means well fitted curve in the direction sought with a large enough effect; inconclusive means small, poorly fitted or top-dose-only effect, or another doubt; inactive means no such curve, though single readings can be large; an effect the other way counts as inactive or inconclusive. Potency means the concentration at half of the fitted maximal effect.
SMILES,TbPYK inhibitor,SARS PLpro yeast,NS1 inh,LmPK inhibitor,RE007 growth inh,Sm TGR block
COc1ccc(C2C=C(c3ccc(F)cc3)Nc3nc(-c4ccc(Cl)cc4)nn32)cc1 (stereo not drawn),-3.2%,nt,nt,nt,nt,0.8%
COc1ccc(C2=NCC(=O)N(CC(=O)NCc3ccco3)c3sc4c(c32)CCCC4)cc1OC,6.1%,-0.9%,-30.4%,6.9%,11.2%,22.4µM*
O=C(/C=C/c1ccccc1)Nc1nc(-c2cccs2)ns1,19.7%,nt,nt,nt,nt,10.7%
C#CCOCCOCCOCCNc1nc(N2CCN(C(=O)[C@H](CCCCN)n3cc([C@@H](N)C(C)CC)nn3)CC2)nc(N2CCN(C(=O)[C@H](CCCCN)n3cc([C@@H](N)CC(C)C)nn3)CC2)n1 (stereo partly drawn),2.4%,-2.2%,0.6%,5.4%,-8.4%,39.8µM*
C=CCn1c(Sc2ncc([N+](=O)[O-])s2)n[nH]c1=O,-9.0%,-4.5%,-34.8%,5.9%,?,0.224µM*
O=C(CNC(=S)NC(=O)c1cccs1)c1ccccc1,-8.7%,-41.9%,6.1%,3.6%,-14.1%,-3.1%
Cc1ccc(C)c(N2CCN(C(=O)CN3C(=O)COc4ccc(S(=O)(=O)N5CCOCC5)cc43)CC2)c1,-4.3%,nt,nt,nt,nt,2.4%
CCc1ccc(CNc2ncnc3onc(-c4ccc(Cl)cc4)c23)cc1,-12.2%,nt,nt,nt,nt,-9.5%
COc1ccc(N(Cc2cc(=O)[nH]c3ccccc23)C(=O)c2ccco2)cc1,5.3%,8.8%,-0.2%,-0.6%,0.0%,31.6µM*
Cc1ccc(N2C(=O)C3C4C=CC(CNC(=S)N5CCN(c6ccccc6)CC5)(O4)C3C2=O)cc1 (stereo not drawn),-16.3%,-13.0%,nt,8.6%[11.5 µM],5.62µM*,2.51µM*
O=C(/C=C/c1ccc(-c2ccc(F)cc2)o1)N1CCCC1,-3.1%,-5.2%,nt,-0.1%,-18.6%,35.5µM*
Cc1cccc(C(=O)O)c1C[C@H]1NCC[C@H]2c3ccccc3N[C@@H]12,nt,nt,-3.3%,nt,nt,nt
C=C1C(n2cnc3c(=O)[nH]c(N)nc32)C[C@H](O)[C@H]1CO (stereo partly drawn),0.3%,nt,nt,nt,nt,nt
CCN(CC)C(=O)c1c(NC(=O)c2ccccc2F)sc2c1CCC(C(C)(C)C)C2 (stereo not drawn),1.8%,nt,nt,nt,nt,1.3%
COc1ccc(CNc2cc(C)ccn2)c(O)c1,4.8%,-1.8%,2.2%,4.0%,0.2%,7.08µM*
CCOC(=O)c1c(C)[nH]c(/C(C)=N/O)c1C,2.5%,-2.7%,-15.9%,-5.0%,-17.2%,-10.1%
CCC(C)(C)n1nnnc1C(c1cc2ccc(OC)cc2[nH]c1=O)N1CCc2ccccc21 (stereo not drawn),?,-0.8%,?,2.0%,18.2%,35.5µM*
COc1ccc([N+](=O)[O-])cc1NC(=O)/C=C/C(=O)O,1.5%,17.3%,18.4%,-1.9%,20.8%,-13.4%
O=C(c1ccco1)N1CCN(C(=O)c2cc3c(s2)-c2ccccc2OC3)CC1,-18.6%,-10.3%,-72.7%,0.2%,4.5%,25.1µM*
CCN(CC)c1ccc(/C=N/Nc2ccc(C)cc2)c(O)c1,-5.8%,?,12.5%,-0.5%,-21.0%,3.98µM*
COc1ccc(OC)c(-c2nc3c(C#N)c[nH]n3c2NC2CCCCC2)c1,-1.8%,nt,nt,nt,nt,-12.5%
Cc1nn(Cc2ccc(Cl)c(Cl)c2)c(C)c1NC(=O)c1cc(-c2ccco2)on1,-11.4%,-9.9%,-34.5%,4.8%,-3.4%,44.7µM*
COc1ccc(NC(=O)CSc2nnc(-c3ccccc3)n2Cc2ccco2)c(OC)c1,-1.8%,0.6%,-20.6%,5.2%,12.5%,-20.8%[11.4 µM]
CCOC(=O)c1cc2c(=O)n3ccccc3nc2n(Cc2ccco2)c1=NC(=O)c1cccnc1,?,2.9%,-2.0%,-0.6%,24.6%,22.4µM*
CC(CN(C)C)CN1c2ccccc2S(=O)(=O)c2ccccc21 (stereo not drawn),3.4%,nt,nt,nt,nt,nt
SMILES,TbPYK inhibitor,SARS PLpro yeast,NS1 inh,LmPK inhibitor,RE007 growth inh,Sm TGR block
Cc1ccc(-n2c(Cc3cccn3C)nnc2SCC(=O)NCc2ccco2)cc1,-9.7%,0.2%,?,5.7%,-1.7%,39.8µM*
COc1ccc(-n2c(CN3CCC(C)CC3)nc3ccc([N+](=O)[O-])cc3c2=O)c(OC)c1,-1.7%,2.1%,5.5%,7.1%,-4.5%,?
Cc1nnc(NC(=O)CSc2cn(Cc3ccccc3)c3ccccc23)s1,-13.9%,-5.7%,3.3%,8.4%,8.4%,-29.6%
Cc1cc2cc(C(c3nnnn3Cc3ccco3)N3CCc4ccccc43)c(=O)[nH]c2cc1C (stereo not drawn),?,?,5.6%,2.6%,38.6%,?
CCOC(=O)CNS(=O)(=O)c1c(C)noc1C,-1.6%,-0.2%,-6.0%,-2.0%,-17.7%,25.1µM*
COc1ccc(-c2cn(-c3ccc(C)cc3C)c(=O)[nH]2)cc1OC,-8.0%,-9.0%,nt,1.7%,-4.7%,11.2µM*
Cc1nc(/C(N)=N/OC(=O)c2ccccc2Cl)c(C(F)(F)F)o1,-21.0%,-1.9%,-7.8%,12.6µM*,-7.6%,-0.7%
Cc1nn(-c2ccccc2)c(Cl)c1CN(C(=O)CCl)c1ccc(Cl)cc1,4.7%,-13.2%,-37.7%,-7.8%,11.4%,2µM*
COc1ccc(NC(=O)Cc2csc(COc3cccc(C)c3)n2)cc1OC,-6.6%,nt,nt,nt,nt,0.7%
COc1ccc(C(=O)N/C(N)=N/c2nc3ccccc3o2)cc1,-2.4%,-5.3%,-1.2%,-1.2%,1.6%,5.4%
COCc1n[nH]c(=S)n1-c1ccccc1,?,-2.1%,20.9%,-0.2%,6.6%,0.9%
COc1ccc(NC(=O)CCn2nc(-c3ccccc3OC)c3c(C)cc(C)nc32)cc1,-4.3%,nt,nt,nt,nt,-2.5%
O=C(Cn1ncc(Cl)c(Cl)c1=O)N1CCN(S(=O)(=O)c2ccc3ccccc3c2)CC1,-1.1%,-18.4%,18.7%,-0.8%,16.2%,22.4µM*
CCOCCCN(C(=O)Cn1nnc2ccccc21)C(C(=O)NCc1ccco1)c1ccncc1 (stereo not drawn),-5.7%,0.0%,-4.0%,4.7%,10.7%,15.8µM*
CCC(=O)N1c2ccccc2CC1C(=O)NCCN1CCN(c2cc(Cl)ccc2C)CC1 (stereo not drawn),-8.1%,nt,nt,nt,nt,-0.4%
